Measurements published in PubChem BioAssay (NCI).
The panel holds about 83,000 compounds, 20% with a hit somewhere; the sample as a whole holds those more often.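 48-hour exposure, single concentration, 96-well plates; percent growth endpoint where 0 means no net growth. Active: below 10.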 Calls of active or inactive are those of the source.

Test system: MDA-MB-468 breast
Assay: NCI-60 one-dose screen, 48 h (100 = growth as untreated, 0 = no growth, -100 = all killed)
Conditions: 10 µM unless noted

SMILES | growth
O=S(=O)(NC1CC2CCC1C2)c1ccc2c(c1)C(=NO)c1cc(S(=O)(=O)NC3CC4CCC3C4)ccc1-2 (configuration not stated) | -61.9% (active)
COc1ccc(/C=C/C=C\C(=O)c2ccc(-n3ccnc3)cc2)cc1 | 92.4% (inactive)
COc1ccc(C(=O)CC(c2ccccc2)C(C#N)c2ccccc2)cc1 (configuration not stated) | 69.8% (inactive)
C=C(C)[C@@H]1CC[C@]2(C(=O)O)CC[C@]3(C)[C@H](CC[C@@H]4[C@@]5(C)C/C(=C/c6ccc(OC)cc6)C(=O)C(C)(C)[C@@H]5CC[C@]43C)[C@@H]12 | 0.722% (active)
CCCCn1c(C)nc2ccc(Nc3nc(N4CCN(C)CC4)nc4nc[nH]c34)cc21 | 82.2% (inactive)
C=C(C)[C@@H]1CC=C2c3sc(-c4ccc(C)cc4)nc3C[C@@H](C)[C@]2(C)C1 | 108% (inactive)
O=C(CCCCCCC(=O)Nc1ccc2c(c1)/C(=C/c1ccc[nH]1)C(=O)N2)NO | 22.9% (inactive)
c1ccc(C2NCCNC2c2ccccc2)cc1 (configuration not stated) | 111% (inactive)
COc1ccc(CNC(=O)[C@H](O)[C@@H](N)Cc2ccccc2)cc1 | 106% (inactive)
O=c1/c(=C\c2ccc(-c3ccccc3)o2)sc2nc(-c3ccccc3)nn12 | 124% (inactive)
CC(C)(C)n1cc(-c2ccnc(NCCNS(=O)(=O)c3ccc(C(F)(F)F)cc3)c2)c(-c2cccc(O)c2)n1 | 36.8% (inactive)
CC1(C)c2[nH]c3ccccc3c2C[C@]2(C)[C@H]3CC=C4[C@@H]5C[C@@](C)(C(N)=O)CC[C@]5(C)CC[C@@]4(C)[C@]3(C)CC[C@@H]12 | 21.7% (inactive)
